Measured values as given in PubChem BioAssay AID489028 (Sanford-Burnham Center for Chemical Genomics, 2010).
Out of some 10,000 compounds screened, about 5,600 (56%) were called active. No stated cut-off is given here; in the data, active means inhibition above about 40%; inactive means the rest. So high a share suggests a set chosen from earlier hits. These entries were drawn from the full list.

Target: Protein Mdm4 (Homo sapiens) + E3 ubiquitin-protein ligase Mdm2 (Homo sapiens) (UniProt O15151+Q00987)
Sequence (O15151 whole entry, looked up): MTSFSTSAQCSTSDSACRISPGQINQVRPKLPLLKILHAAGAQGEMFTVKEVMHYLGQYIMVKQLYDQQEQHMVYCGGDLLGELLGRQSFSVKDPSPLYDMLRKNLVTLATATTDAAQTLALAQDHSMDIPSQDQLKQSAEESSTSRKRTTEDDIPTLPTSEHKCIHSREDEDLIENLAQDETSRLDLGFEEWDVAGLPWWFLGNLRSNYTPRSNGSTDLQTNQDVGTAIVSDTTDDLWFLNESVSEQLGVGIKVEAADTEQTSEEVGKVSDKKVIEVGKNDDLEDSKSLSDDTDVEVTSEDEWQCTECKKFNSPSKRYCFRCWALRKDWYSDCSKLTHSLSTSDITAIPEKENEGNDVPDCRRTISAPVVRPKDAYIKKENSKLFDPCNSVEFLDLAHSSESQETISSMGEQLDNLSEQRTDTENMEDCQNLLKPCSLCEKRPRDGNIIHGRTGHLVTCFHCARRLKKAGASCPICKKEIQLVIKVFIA
Sequence (Q00987 whole entry, looked up): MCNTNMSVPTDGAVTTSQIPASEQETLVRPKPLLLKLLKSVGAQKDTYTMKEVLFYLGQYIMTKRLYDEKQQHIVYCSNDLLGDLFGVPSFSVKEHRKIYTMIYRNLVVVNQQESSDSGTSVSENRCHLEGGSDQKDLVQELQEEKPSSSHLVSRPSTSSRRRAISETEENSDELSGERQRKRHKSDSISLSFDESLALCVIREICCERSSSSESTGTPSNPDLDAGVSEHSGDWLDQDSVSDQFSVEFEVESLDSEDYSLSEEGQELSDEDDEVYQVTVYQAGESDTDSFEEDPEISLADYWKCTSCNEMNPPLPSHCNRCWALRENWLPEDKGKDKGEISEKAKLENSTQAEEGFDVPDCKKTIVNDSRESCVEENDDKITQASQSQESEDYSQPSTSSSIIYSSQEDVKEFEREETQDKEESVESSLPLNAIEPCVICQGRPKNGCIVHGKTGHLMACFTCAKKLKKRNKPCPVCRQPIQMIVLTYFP
Experiment: Mdm2-MdmX complex disruptors, retested hits, confirmation, luminescence, single concentration (AID 489028)
Conditions: Mdm2-MdmX binding, luminescent assay; at 8 µM; stronger effect = higher value

SMILES	inhibition
CCOc1ccc(C(C)=O)cc1COC(=O)c1cnc(Cl)c(Cl)c1	19% (inactive)
CCNS(=O)(=O)c1ccc(NC(=O)Nc2cccc(C(F)(F)F)c2)cc1	42.4% (active)
Cc1cccc(NS(=O)(=O)c2ccc(-c3cnc(C4CC4)o3)cc2)c1	47% (active)
Cc1ccc(-c2csc(NC3OC(=O)c4ccccc43)n2)cc1 (stereo not given)	76% (active)
COc1cccc(CNC(=O)Cc2csc(Nc3nc(=S)[nH]c4ccccc34)n2)c1	15.8% (inactive)
O=C(/C=C/c1ccc(Cl)cc1)Nc1ccc(Br)cn1	13.2% (inactive)
CCCC(=O)Nc1ccc(C(=O)N/N=C/c2ccc[nH]2)cc1	6.9% (inactive)
COc1ccc(C(=O)NC2CCCc3c2cnn3-c2cccc(C)c2C)c(OC)n1 (stereo not given)	94.8% (active)
COc1ccc(CS(=O)/C(Cl)=C(/Cl)C(=O)Nc2ccc(OC)nc2)cc1 (stereo not given)	100% (active)
O=C(CCn1c(=S)[nH]c2cc3c(cc2c1=O)OCO3)NCc1ccc(Cl)cc1	5.65% (inactive)
COc1ccc(CC(=O)Nc2ccc(-c3nnc(-c4ccc(C)cc4)o3)cc2)cc1	15.7% (inactive)
COc1cccc(/C=N/Nc2cc(C)nc(-c3ccccc3O)n2)c1O	93.8% (active)
O=C(/C=C/c1ccc(Cl)c([N+](=O)[O-])c1)c1ccc(O)cc1	85.4% (active)
O=C(CC(O)(C(F)(F)F)C(F)(F)F)Nc1ccc(Cl)c(Cl)c1	95.7% (active)
Cc1ccsc1C(=O)OCC(=O)c1cc(C)n(CC2CCCO2)c1C (stereo not given)	94.5% (active)
N=c1n(CCc2ccccc2)c2ccccc2n1Cc1ccccc1F	52.5% (active)
COc1ccc(C(CCN(Cc2ccc(OC)c(OC)c2)C(=O)CCl)c2ccccc2)cc1 (stereo not given)	73.3% (active)
CCCCCCC(=O)N(O)C1CC(=O)N(c2ccccc2)C1=O (stereo not given)	27.3% (inactive)
C=C(C)C(=O)O[C@H]1C/C(C)=C\C(=O)/C=C(\C)[C@H](O)[C@@H]2OC(=O)C(=C)[C@@H]21	56.6% (active)
CCOc1cc(-c2cc(-c3ccc(NC(C)=O)cc3)nc(N)c2C#N)ccc1O	31.6% (inactive)
O=C(NC(=S)Nc1ccc2oc(=O)ccc2c1)c1ccc(-c2cccc(Cl)c2Cl)o1	34.5% (inactive)
COc1cccc(NC(=O)[C@H](Cc2c[nH]c3ccccc23)NC(=O)[C@@H]2Cc3ccccc3CN2)c1	76% (active)
CCSc1nsc(NC(=O)Nc2cccc(C(C)=O)c2)n1	40.8% (active)
COC(=O)Cc1[nH]n(-c2nc3ccccc3s2)c(=O)c1C(C)=Nc1ccc(OC)cc1	89.3% (active)
Cc1c(Cl)c([N+](=O)[O-])nn1Cc1ccc(C(=O)N/N=C\c2cc(Cl)ccc2O)o1	75% (active)
